# Measurements reported in article PMC11006913.
# Where a chain is given by its changes, count along the chain named.
# How the values were obtained:
# Assay in all cases: PBM; 200 nM protein, PBS
# Conditions in all cases: dsDNA, one strand shown
# SIX6 [1] = biological target: T1, SIX6 (Homo sapiens, UniProt O95475 114-200, L143V)
# T1 sequence: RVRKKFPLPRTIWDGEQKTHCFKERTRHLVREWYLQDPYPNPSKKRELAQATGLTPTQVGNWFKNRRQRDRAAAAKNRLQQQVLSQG
# SIX6 [2] = biological target: T2, SIX6 (Homo sapiens, UniProt O95475 114-200, H141N)
# T2 sequence: T1 sequence with H28N, V30L
# SIX6 [3] = biological target: T3, SIX6 (Homo sapiens, UniProt O95475 114-200, L143M)
# T3 sequence: T1 sequence with V30M
# SIX6 [4] = biological target: T4, SIX6 (Homo sapiens, UniProt O95475 114-200, L143I)
# T4 sequence: T1 sequence with V30I
# SIX6 [5] = biological target: T5, SIX6 (Homo sapiens, UniProt O95475 114-200, T165A)
# T5 sequence: T1 sequence with V30L, T52A
# SIX6 [6] = biological target: T6, SIX6 (Homo sapiens, UniProt O95475 114-200)
# T6 sequence: T1 sequence with V30L
# HOXA4 [7] = biological target: HOXA4 (Homo sapiens, UniProt Q00056 201-287, W262R)
# Sequence of HOXA4 (Homo sapiens, UniProt Q00056 201-287, W262R) (Q00056 201-287 W262R): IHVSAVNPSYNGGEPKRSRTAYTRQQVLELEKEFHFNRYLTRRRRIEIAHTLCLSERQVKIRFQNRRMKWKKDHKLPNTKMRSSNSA
# HOXA7 [8] = biological target: HOXA7 (Homo sapiens, UniProt P31268 116-202)
# Sequence of HOXA7 (Homo sapiens, UniProt P31268 116-202) (P31268 116-202): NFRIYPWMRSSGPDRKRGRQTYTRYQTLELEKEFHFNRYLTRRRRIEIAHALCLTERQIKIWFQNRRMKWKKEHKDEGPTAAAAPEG
# HOXA4 [9] = biological target: HOXA4 (Homo sapiens, UniProt Q00056 201-287, R217L)
# Sequence of HOXA4 (Homo sapiens, UniProt Q00056 201-287, R217L) (Q00056 201-287 R217L): as the sequence (Q00056 201-287 W262R) above, with R17L, R62W counted along it
# HOXA4 [10] = biological target: HOXA4 (Homo sapiens, UniProt Q00056 201-287)
# Sequence of HOXA4 (Homo sapiens, UniProt Q00056 201-287) (Q00056 201-287): as the sequence (Q00056 201-287 W262R) above, with R62W counted along it
# HOXA7 [11] = biological target: HOXA7 (Homo sapiens, UniProt P31268 116-202, W177C)
# Sequence of HOXA7 (Homo sapiens, UniProt P31268 116-202, W177C) (P31268 116-202 W177C): as the sequence (P31268 116-202) above, with W62C counted along it
# HOXA4 [12] = biological target: HOXA4 (Homo sapiens, UniProt Q00056 201-287, W262F)
# Sequence of HOXA4 (Homo sapiens, UniProt Q00056 201-287, W262F) (Q00056 201-287 W262F): as the sequence (Q00056 201-287 W262R) above, with R62F counted along it
# HOXD13 [13] = biological target: HOXD13 (Homo sapiens, UniProt P35453 263-343)
# Sequence of HOXD13 (Homo sapiens, UniProt P35453 263-343) (P35453 263-343): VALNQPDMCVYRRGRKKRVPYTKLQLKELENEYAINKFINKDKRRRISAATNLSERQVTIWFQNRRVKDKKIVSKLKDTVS
# HOXC10 [14] = biological target: HOXC10 (Homo sapiens, UniProt Q9NYD6 254-340)
# Sequence of HOXC10 (Homo sapiens, UniProt Q9NYD6 254-340) (Q9NYD6 254-340): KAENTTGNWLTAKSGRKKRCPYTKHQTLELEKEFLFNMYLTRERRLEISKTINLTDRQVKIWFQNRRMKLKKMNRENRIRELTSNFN
# PRRX1 = PRRX1 (Homo sapiens, UniProt P54821 80-166)
# Sequence of PRRX1 (P54821 80-166): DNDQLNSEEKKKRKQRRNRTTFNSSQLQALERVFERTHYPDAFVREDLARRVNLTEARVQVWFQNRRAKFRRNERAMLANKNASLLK
# HOXC10 [15] = biological target: HOXC10 (Homo sapiens, UniProt Q9NYD6 254-340, K271E)
# Sequence of HOXC10 (Homo sapiens, UniProt Q9NYD6 254-340, K271E) (Q9NYD6 254-340 K271E): as the sequence (Q9NYD6 254-340) above, with K18E counted along it
# HOXB9 = HOXB9 (Homo sapiens, UniProt P17482 171-250, T197M)
# Sequence of HOXB9 (P17482 171-250 T197M): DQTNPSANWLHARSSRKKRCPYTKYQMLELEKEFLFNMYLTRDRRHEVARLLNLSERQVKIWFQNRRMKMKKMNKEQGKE
# PITX2 = PITX2 (Homo sapiens, UniProt Q99697 72-157)
# HOXD13 [16] = biological target: HOXD13 (Homo sapiens, UniProt P35453 263-343, T313R)
# Sequence of HOXD13 (Homo sapiens, UniProt P35453 263-343, T313R) (P35453 263-343 T313R): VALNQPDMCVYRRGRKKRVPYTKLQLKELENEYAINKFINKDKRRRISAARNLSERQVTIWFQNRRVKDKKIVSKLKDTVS
# HOXD13 [17] = biological target: HOXD13 (Homo sapiens, UniProt P35453 263-343, T313A)
# Sequence of HOXD13 (Homo sapiens, UniProt P35453 263-343, T313A) (P35453 263-343 T313A): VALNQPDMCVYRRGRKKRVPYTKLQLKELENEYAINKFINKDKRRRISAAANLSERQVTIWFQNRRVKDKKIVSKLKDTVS
sequence,measurement,setting,value
CCCGGCGG,binding signal,SIX6 [1],"8.98 upbm affinity estimate (log intensity, higher = more binding, comparable within an allelic series)"
same,binding signal,SIX6 [2],"9.13 upbm affinity estimate (log intensity, higher = more binding, comparable within an allelic series)"
same,binding signal,SIX6 [3],"9.17 upbm affinity estimate (log intensity, higher = more binding, comparable within an allelic series)"
same,binding signal,SIX6 [4],"9 upbm affinity estimate (log intensity, higher = more binding, comparable within an allelic series)"
same,binding signal,SIX6 [5],"9.22 upbm affinity estimate (log intensity, higher = more binding, comparable within an allelic series)"
same,binding signal,SIX6 [6],"9.12 upbm affinity estimate (log intensity, higher = more binding, comparable within an allelic series)"
CTAATTGC,binding signal,HOXA4 [7],"10.4 upbm affinity estimate (log intensity, higher = more binding, comparable within an allelic series)"
same,binding signal,HOXA7 [8],"11.4 upbm affinity estimate (log intensity, higher = more binding, comparable within an allelic series)"
same,binding signal,HOXA4 [9],"11.8 upbm affinity estimate (log intensity, higher = more binding, comparable within an allelic series)"
same,binding signal,HOXA4 [10],"13.8 upbm affinity estimate (log intensity, higher = more binding, comparable within an allelic series)"
same,binding signal,HOXA7 [11],"8.67 upbm affinity estimate (log intensity, higher = more binding, comparable within an allelic series)"
same,binding signal,HOXA4 [12],"11.4 upbm affinity estimate (log intensity, higher = more binding, comparable within an allelic series)"
AATAAGTG,binding signal,HOXD13 [13],"10.6 upbm affinity estimate (log intensity, higher = more binding, comparable within an allelic series)"
ACCACTTA,binding signal,HOXC10 [14],"10.9 upbm affinity estimate (log intensity, higher = more binding, comparable within an allelic series)"
ACGCGCAG,binding signal,PRRX1,"9.2 upbm affinity estimate (log intensity, higher = more binding, comparable within an allelic series)"
AATTAGCT,binding signal,HOXA4 [12],"11.5 upbm affinity estimate (log intensity, higher = more binding, comparable within an allelic series)"
CCGGAGCC,binding signal,HOXA4 [7],"9.74 upbm affinity estimate (log intensity, higher = more binding, comparable within an allelic series)"
same,binding signal,HOXA4 [9],"9.76 upbm affinity estimate (log intensity, higher = more binding, comparable within an allelic series)"
same,binding signal,HOXA4 [10],"9.77 upbm affinity estimate (log intensity, higher = more binding, comparable within an allelic series)"
same,binding signal,HOXA4 [12],"9.84 upbm affinity estimate (log intensity, higher = more binding, comparable within an allelic series)"
GTACTTAA,binding signal,HOXC10 [15],"11.9 upbm affinity estimate (log intensity, higher = more binding, comparable within an allelic series)"
CGGGCTCC,binding signal,HOXB9,"8.02 upbm affinity estimate (log intensity, higher = more binding, comparable within an allelic series)"
same,binding signal,HOXA4 [7],"9.62 upbm affinity estimate (log intensity, higher = more binding, comparable within an allelic series)"
same,binding signal,HOXA4 [9],"9.45 upbm affinity estimate (log intensity, higher = more binding, comparable within an allelic series)"
same,binding signal,HOXA4 [10],"9.29 upbm affinity estimate (log intensity, higher = more binding, comparable within an allelic series)"
same,binding signal,HOXA4 [12],"9.68 upbm affinity estimate (log intensity, higher = more binding, comparable within an allelic series)"
same,binding signal,PRRX1,"8.33 upbm affinity estimate (log intensity, higher = more binding, comparable within an allelic series)"
CGCCCGAG,binding signal,HOXB9,"8.29 upbm affinity estimate (log intensity, higher = more binding, comparable within an allelic series)"
CACGCGTG,binding signal,PITX2,"7.84 upbm affinity estimate (log intensity, higher = more binding, comparable within an allelic series)"
same,binding signal,PRRX1,"9.41 upbm affinity estimate (log intensity, higher = more binding, comparable within an allelic series)"
CGGTCCAA,binding signal,PITX2,"7.89 upbm affinity estimate (log intensity, higher = more binding, comparable within an allelic series)"
ATAATGGG,binding signal,HOXA7 [8],"11.2 upbm affinity estimate (log intensity, higher = more binding, comparable within an allelic series)"
same,binding signal,HOXA7 [11],"8.88 upbm affinity estimate (log intensity, higher = more binding, comparable within an allelic series)"
CCTGGGCC,binding signal,HOXC10 [14],"10.1 upbm affinity estimate (log intensity, higher = more binding, comparable within an allelic series)"
same,binding signal,HOXC10 [15],"9.99 upbm affinity estimate (log intensity, higher = more binding, comparable within an allelic series)"
CCGGTGGC,binding signal,HOXD13 [16],"9.44 upbm affinity estimate (log intensity, higher = more binding, comparable within an allelic series)"
same,binding signal,HOXD13 [13],"9.29 upbm affinity estimate (log intensity, higher = more binding, comparable within an allelic series)"
same,binding signal,HOXD13 [17],"9.43 upbm affinity estimate (log intensity, higher = more binding, comparable within an allelic series)"
CCAGCCAG,binding signal,HOXB9,"8.47 upbm affinity estimate (log intensity, higher = more binding, comparable within an allelic series)"
same,binding signal,HOXD13 [16],"9.41 upbm affinity estimate (log intensity, higher = more binding, comparable within an allelic series)"
same,binding signal,HOXD13 [13],"9.59 upbm affinity estimate (log intensity, higher = more binding, comparable within an allelic series)"
same,binding signal,HOXD13 [17],"9.56 upbm affinity estimate (log intensity, higher = more binding, comparable within an allelic series)"
CCGACGCC,binding signal,HOXA7 [8],"8.58 upbm affinity estimate (log intensity, higher = more binding, comparable within an allelic series)"
same,binding signal,HOXA7 [11],"8.45 upbm affinity estimate (log intensity, higher = more binding, comparable within an allelic series)"
CCGACCTC,binding signal,HOXD13 [16],"9.52 upbm affinity estimate (log intensity, higher = more binding, comparable within an allelic series)"
same,binding signal,HOXD13 [13],"9.45 upbm affinity estimate (log intensity, higher = more binding, comparable within an allelic series)"
same,binding signal,HOXD13 [17],"9.44 upbm affinity estimate (log intensity, higher = more binding, comparable within an allelic series)"
CATGCGCC,binding signal,HOXB9,"8.7 upbm affinity estimate (log intensity, higher = more binding, comparable within an allelic series)"
CGTGCACG,binding signal,HOXB9,"8.83 upbm affinity estimate (log intensity, higher = more binding, comparable within an allelic series)"
same,binding signal,PRRX1,"9.56 upbm affinity estimate (log intensity, higher = more binding, comparable within an allelic series)"
CGGTCGGC,binding signal,PITX2,"7.99 upbm affinity estimate (log intensity, higher = more binding, comparable within an allelic series)"
